# Reference: the supplement of paper PMC11577813, “Eurasian spruce bark beetle detects lanierone using a highly expressed specialist odorant receptor, present in several functional sensillum types” (BMC Biology, 2024)
# ± gives the standard deviation of the averaged measurements.
# Test system: (4S)-cis-verbenol A-neuron OSN class
# Assay: net action potential response of A-neuron (blank-subtracted) (spikes/s (Hz)); higher = stronger excitation
# Conditions: 10 µg on filter paper; neuron: A neuron (large spike amplitude)
# Experimental: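 Single sensillum recordings from antennal olfactory sensilla of live adult Ips typographus. Each compound was 10 µg in paraffin oil on filter paper, delivered as a 0.5 s puff. Net response = spikes in the first 0.5 s of response minus the 0.5 s pre-stimulus count, doubled to give Hz, with blank response subtracted. Values are for the large-spike A-neuron class of each of seven sensillum types that co-house the lanierone B-neuron; N = 1-4 sensilla, averaged.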
row,Compound,net action potential response
1,C=CCc1ccc(OC)cc1 [Estragole],-2 ± 3.5
2,O=Cc1ccccc1 [Benzaldehyde],2 ± 6
3,Cc1ccccc1 [Toluene],1.33 ± 6.4
